Here are results for 39 sequences from the supplement of paper PMC6555819.

One experiment has as its system RARb homodimer (NR concentration 270 nM). The experiment in a line: PBM binding z-score (relative to random genomic background probes); higher = stronger binding; sequences stand for … in GC…GCGATTGACAGCGTAGAATGAAGG
The gist of the method:
(§1)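 Binding z-scores take random background probes as their reference. They come from custom Agilent 4×180K protein-binding microarrays incubated 1 h with ligand-free nuclear receptor dimers, with antibodies against each partner (one per run) detecting binding. Scanned fluorescence was regression-normalized.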
The sequence TCTCGGAGGACATGAAGGTCAGAGCTTTCCAGAG came in with a PBM binding z-score of 3.3.

Sequence TTACCAAGGTGAAGGTCGTTGAGCCCTCTGTAGA yielded a PBM binding z-score of 1.79.

With TCTGCTAGGTCAGTTGGTCAGCTATCGAGCTGCC, the PBM binding z-score amounted to 2.69.

Take ACTAGCAGGCGAAGGGTCACTCAAGATTAGTCCG: the PBM binding z-score was 3.34.

Sequence ATATGTAGGCTATCGGGTCATTCAGTTTGCGCAT registered a PBM binding z-score of 2.23.

For the sequence ATATGTACGTTACATCCGGGTCATTCAGGCTATG, the PBM binding z-score is 2.41.

On to CCTGCTAGGTCAATGGTCAGCGAAAGCAGCTCGC, for which the PBM binding z-score came to 2.63.

The sequence TCTTGGAGATCAACAGGAGGTTAAGAAAGATCGA displayed a PBM binding z-score of 0.488.

In the case of TCTTGTAGATCAACAGGAAGTTAAGAAAGATCGA, the PBM binding z-score was -0.828.

For TAGCCTAGGTCATGGACCAGTATACCACGCGAAC, the PBM binding z-score was determined as 2.8.

Sequence TCTCGGAGGACACGAAAGGTCCGAGCTCGACATC returned a PBM binding z-score of 0.997.

Sequence TCTTGTAGATGAACAGGAGGTTAAGAAAGATCGA had a PBM binding z-score of 0.252.

Take CCTAGTTGGTCAGAAGGTCACACACCGGATATGA: the PBM binding z-score was found to be 4.46.

For the sequence CCTTACGGGACACTGACAGGTTATAGCATTTGGA, the PBM binding z-score came to 0.492.

Sequence GATTCAGGGTCAAGGCCAGAGTACGCGTATTGAT registered a PBM binding z-score of 4.04.

TTGCCTAGGTCAGATCGGGCCAGTATACGCTATA registered a PBM binding z-score of 2.16.

For TTACCAAGGTGAGCTGAGGTCGTTGACCCAACTC, the PBM binding z-score was 2.

The next experiment has as its system RARg:RXRa (NR concentration 270 nM, RXRa partner concentration 90 nM). The description is as above. Summed up:
as §1
In turn, GATACAGGGTCAGGTAGAGGCCAGAGTATGGAAA registered a PBM binding z-score of 6.43.

Regarding TTACCAAGGTGAGCTGAGGTCCTTGATCCAACTC, the PBM binding z-score worked out at 0.18.

As to AGAACGAGGGCAATGAGTTGAGAGCACGGGTGGC, the PBM binding z-score was found to be 0.994.

ATCGATAGGTCGTGAGGTGAGTATACAGAAAGGC showed a PBM binding z-score of 2.16.

The sequence GATACAGGGTCAAGGCAAGAGTACGCGTATTGAT had a PBM binding z-score of 5.5.

In turn, TCTAGTTGGTCACGCAGGTCACACACGACGGGTA showed a PBM binding z-score of 3.59.

CTCGAAAGGTCGTGCTCAGGTGACTATACCAAAC came in with a PBM binding z-score of 5.21.

As for CATACTGGGCCAAAGGTCATTGATTCCAATGCTC, the PBM binding z-score was 5.89.

Regarding TCGAGTAGGTTACCAATAGGGCATTCAGCTTTCT, the PBM binding z-score is 1.78.

As for CGTCCAAGGTCAAGGTCAGTGATAGAGACTCGAA, the PBM binding z-score worked out at 6.7.

ATATGTAGGATACATCCGGGTCATTCAGGCTATG came in with a PBM binding z-score of 1.58.

Consider TCTAGTTGGTCAAGGAGGTCACACACGACGGGTA, for which the PBM binding z-score stood at 4.38.

In the case of GCATATACGTAATACAAGGTGAAAGTCCGATTGT, the PBM binding z-score is 0.54.

As to ACTAGTTGGACAGCTGAGGTCACACACAATTCGG, the PBM binding z-score came to 3.66.

Consider CCTAGTTGGTCAAGGTCACACGCGCTATAGGTAC, for which the PBM binding z-score was found to be 4.76.

For the sequence ATATGTAGGTTACGGGTCATTCAGGTTGGTTCGC, the PBM binding z-score amounted to 3.35.

Take ATCGAAAGCTCGTGAGGTGAGTATACAGAAAGGC: the PBM binding z-score was -0.029.

Turning to CCTATTAGTTGACCATCAGGGCAACCGAAGCTCG, the PBM binding z-score was 0.553.

TCGAGTAGGTGAGTCGGGGCATTCAGCCAACATA: the PBM binding z-score is -0.294.

Regarding ACTAGTTGGTCAGCTGAGCTCACACACAATTCGG, the PBM binding z-score is -0.0715.

On to TCTTGTAGATCAAAGGGTAAGAAAGCCGAAGCCT, for which the PBM binding z-score was 0.11.

As for TATACAGGGTCAAAGGCCAGAATACGAATGTCGA, the PBM binding z-score was 5.71.

Sequence TCTCGGAGGACATGAAGGTCAGAGCTTTCCAGAG displayed a PBM binding z-score of 2.47.

For the sequence TTACCAAGGTGAAGGTCGTTGAGCCCTCTGTAGA, the PBM binding z-score is 1.3.

As for TCTGCTAGGTCAGTTGGTCAGCTATCGAGCTGCC, the PBM binding z-score came to 2.62.

For the sequence ACTAGCAGGCGAAGGGTCACTCAAGATTAGTCCG, the PBM binding z-score was 3.45.

Turning to ATATGTAGGCTATCGGGTCATTCAGTTTGCGCAT, the PBM binding z-score came to 2.01.

Regarding ATATGTACGTTACATCCGGGTCATTCAGGCTATG, the PBM binding z-score came out at 1.61.

CCTGCTAGGTCAATGGTCAGCGAAAGCAGCTCGC yielded a PBM binding z-score of 3.65.

Take TCTTGGAGATCAACAGGAGGTTAAGAAAGATCGA: the PBM binding z-score is 1.9.

Turning to TCTTGTAGATCAACAGGAAGTTAAGAAAGATCGA, the PBM binding z-score is -0.328.

The sequence TAGCCTAGGTCATGGACCAGTATACCACGCGAAC came in with a PBM binding z-score of 4.03.

The sequence TCTCGGAGGACACGAAAGGTCCGAGCTCGACATC returned a PBM binding z-score of 0.805.

Turning to TCTTGTAGATGAACAGGAGGTTAAGAAAGATCGA, the PBM binding z-score came to 0.473.

On to CCTAGTTGGTCAGAAGGTCACACACCGGATATGA, for which the PBM binding z-score was 4.85.

In turn, CCTTACGGGACACTGACAGGTTATAGCATTTGGA gave a PBM binding z-score of 0.652.

GATTCAGGGTCAAGGCCAGAGTACGCGTATTGAT yielded a PBM binding z-score of 6.08.

TTGCCTAGGTCAGATCGGGCCAGTATACGCTATA registered a PBM binding z-score of 2.77.

On to TTACCAAGGTGAGCTGAGGTCGTTGACCCAACTC, for which the PBM binding z-score turned out to be 1.58.
